In the library only some 32% were active in any assay of this set; here they are far more common.
CYP2C19 inhib = blockers of cytochrome P450 2C19 activity – biochemical, luminescence, ADME assay, primary screen. inhibition, % at 5 µM. P33261. actives 21% (n = 96,000). AID 778, 2007. CYP2C19 Supersomes, luciferin-H EGE luminescence, 30 min;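 active = CYP2C19 inhibition above a set limit at 5 µM in the primary screen, cut at about 50% in these data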
CYP2C19 act = human CYP2C19 activators, primary screen, biochemical, luminescence; AID 1025, 2008; Cytochrome P450 2C19 (Homo sapiens), P33261; 96,000 tested, under 10 active; activation factor at 5 µM; recombinant CYP2C19, luciferin-H EGE luminescence; stronger effect = higher value; 0 = fully inhibited enzyme, 1 = untreated enzyme;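 active = activation factor of at least 2 at 5 µM in the primary screen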
CYP2C9 activ = human CYP2C9 activators, primary screen, biochemical, luminescence. activation factor at 5 µM. recombinant CYP2C9, luciferin-H conversion; stronger effect = higher value; factor 1 = untreated enzyme, 0 = blocked. actives 1.4% (n = 96,000);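 active = activation factor of 2 or more for CYP2C9 at a 5 µM dose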
Target sequence (P11712 whole entry, looked up): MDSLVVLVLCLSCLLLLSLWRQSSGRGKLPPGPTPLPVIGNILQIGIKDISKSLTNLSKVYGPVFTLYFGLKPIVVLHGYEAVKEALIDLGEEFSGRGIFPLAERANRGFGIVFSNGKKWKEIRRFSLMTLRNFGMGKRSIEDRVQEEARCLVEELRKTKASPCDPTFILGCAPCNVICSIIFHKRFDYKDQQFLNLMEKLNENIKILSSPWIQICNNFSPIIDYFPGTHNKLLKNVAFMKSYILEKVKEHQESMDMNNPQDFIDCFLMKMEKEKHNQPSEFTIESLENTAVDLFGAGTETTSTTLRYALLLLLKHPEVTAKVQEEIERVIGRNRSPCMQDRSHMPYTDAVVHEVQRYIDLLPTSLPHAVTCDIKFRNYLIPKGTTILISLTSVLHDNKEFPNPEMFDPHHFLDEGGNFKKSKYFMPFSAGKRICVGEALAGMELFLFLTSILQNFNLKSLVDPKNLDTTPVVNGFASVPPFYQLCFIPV
PostGolgi ctrl = growth inhibition of yeast control strain, primary screen, counter-screen for post-Golgi transport modulator project; efflux-deficient yeast background strain, growth absorbance A615, 16 h; inhibition, % at 10 µM; actives 5% (n = 98,000); AID 738, 2007
PostGolgi yeast = phenotypic screen on post-Golgi transport, primary screen. AID 739, 2007. post-Golgi transport phenotypic cell assay. inhibition, % at 10 µM. actives 0.9% (n = 98,000);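 note: yeast cells grown in 1536-well plates; yeast grown about 18 h at 30C before absorbance read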
CYP2C9 inhib = blockers of cytochrome P450 2C9 activity – biochemical, luminescence, ADME assay, primary screen. inhibition, % at 5 µM. actives 20% (n = 96,000). P11712. AID 777, 2007. CYP2C9 Supersomes, luciferin-H conversion;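 active = blocking of liver enzyme CYP2C9 beyond about 50% at 5 µM, limit read from the data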
Of the large screens only hits and unclear results are named; the others gave an inactive call. Cut-off read from the data, not from the text of the source, unless noted: active = inhibition above about 30%; inactive = the rest.

CC1(C)CC(=O)C2=C(C1)NC(=O)CC2c1cc2c(cc1Br)OCO2 (stereo not given)	none
COc1cc(C(=O)Nc2cc(C(F)(F)F)ccc2Cl)cc(OC)c1OC	none
COc1ccccc1NC(=O)CN(C)S(=O)(=O)c1cc(C)ccc1OC	CYP2C19 inhib 94, CYP2C9 inhib 63
Cc1ccc(-n2c(SCC(=O)OC(C)C)nnc2-c2ccccn2)cc1	CYP2C19 inhib 51
Cc1cc(-c2ccccc2)nc(Oc2ccc(C(C)(C)C)cc2)c1S(C)(=O)=O	PostGolgi ctrl 63
COc1ccc(NC(=O)c2cc(CN3C(=O)c4ccccc4C3=O)ccc2OC)cn1	CYP2C9 inhib 78
NC(=O)CSc1ncnc2c1cnn2Cc1ccccc1	none
Cc1ccc(-c2csc3ncn(/N=C/N(C)C)c(=O)c23)o1	CYP2C19 inhib 74.2
O=C(N/C(=C\c1cccs1)C(=O)N1CCCCCC1)c1ccccc1	none
Cc1ccnc(SCC(=O)N2CCN(c3cccc(Cl)c3)CC2)n1	CYP2C19 inhib 99.0
Cc1ccc(S(=O)(=O)N(CC(O)CN2C(=O)NC(C)(C)C2=O)c2ccccc2)cc1 (stereo not given)	none
O=C(CCSc1nnc2scc(-c3ccccc3)n12)Nc1nc(-c2ccccc2)ns1	none
Cc1ccc(-c2nc(N/N=C/c3ccncc3)c3ccccc3n2)cc1	CYP2C19 inhib 98, CYP2C9 inhib 94
O=C(CCCOc1ccc(Cl)cc1Cl)NCCCO	none
O=C(COc1ccc(Cl)cc1Cl)N/N=C/CCc1ccccc1	none
Cc1ccc(N(CC(O)Cn2c3ccccc3c3ccccc32)S(C)(=O)=O)c(C)c1 (stereo not given)	PostGolgi ctrl 51.2
CCOC(=O)C1CCN(c2ncnc3c2[nH]c2cccc(OC)c23)CC1	CYP2C19 inhib 60.8, CYP2C9 inhib 50.9
COc1ccc(N/C(C)=C2/C(=O)C(=O)N(CCO)C2c2ccc([N+](=O)[O-])cc2)cc1 (stereo not given)	none
O=C(Nc1ccncc1)c1cccs1	CYP2C9 inhib 52
Cc1cc(Cl)cc(Br)c1OCCCN1C(=O)NC(C)(C)C1=O	CYP2C19 inhib 90
COCCN1CN=C(Nc2nc3ccccc3s2)NC1	none
COc1ccc(N=C(C)C2=C(O)COC2=O)cc1	none
CCOC(=O)c1oc2c(c1C)/C(=N/O)CCC2	none
Cc1[nH]nc2c1-c1nc3ccccc3nc1C(C)(C)C2	CYP2C19 inhib 68
CS(=O)(=O)NCCSCc1ccc(Cl)cc1	none
CC(C)(C)OC(=O)N1CCC[C@H]1c1nnc(SCc2c(Cl)cccc2Cl)o1	CYP2C19 inhib 71.2, CYP2C9 inhib 78.4
CC(C)(C)c1cc(NC(=O)COC(=O)C2CC2)n(-c2ccccc2)n1	CYP2C19 inhib 56
Cc1nc2ccccc2c(=O)n1NCc1cc(Br)cs1	none
Cn1c(=O)oc2cc(S(=O)(=O)NCc3ccccc3)ccc21	CYP2C19 inhib 59
Cc1ccc2[nH]c(=O)c(CN(CCO)C(=O)NCc3ccccc3)cc2c1	none (no result: PostGolgi ctrl, PostGolgi yeast)
COc1ccc(Cc2nn3c(-c4ccccc4OC)nnc3s2)cc1	CYP2C19 inhib 82, CYP2C9 inhib 60
Cc1cc(-c2c(C)[nH]n(-c3ccc(Cl)cc3)c2=O)n(-c2ccc(Cl)cc2)n1	CYP2C9 inhib 60
CCCn1c(SCc2cc(=O)[nH]c3ccccc23)nc2c1c(=O)n(C)c(=O)n2C	none (no result: PostGolgi ctrl, PostGolgi yeast)
Cc1cc(-c2ccco2)n(CC(=O)NCc2ccccc2)n1	CYP2C19 inhib 75
Cc1c(CC(=O)O)c(=O)oc2cc(OCc3nn[nH]n3)ccc12	none
COc1ccc(NC(=O)CSc2nnc(Cc3ccccc3)o2)c(OC)c1	CYP2C19 inhib 71
CN(C)S(=O)(=O)N1CCN(Cc2ccccc2)CC1	CYP2C19 inhib 92.9
